According to PubChem BioAssay AID1508600 (Functional Genomics Laboratory (NCATS/FGL), 2020):
In all, about 53,000 sequences went through this assay and about 3,700 (7%) were called active. The full list was thinned out, with actives kept by preference. A number with no mark means an inactive call.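 Rule for the calls: active = gene knockdowns whose robust z-score for IL-1 alpha signal is at least 2 or at most -2, so actives lie on both sides; inactive = the rest.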

assay: Components of the Cytosolic LPS Sensing Pathway: Gene Identification via Genome-wide siRNA Screen; settings: RAW264.7 macrophages, IL-1a HTRF, actives lie on both sides, screened at 100 nM (by protocol), cells primed 5 h with Pam3CSK4 first;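 note: robust z of the log signal after scaling to non-targeting control siRNA wells of the plate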
Outline: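 Mouse macrophage line RAW264.7 is transfected with siRNA (100 nM final), grown 48h, primed with TLR ligand Pam3CSK4 5 h and given intracellular LipidA 24 h. IL-1a in supernatant is read by HTRF and viability by luminescence.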

Going from GGGCUGGUCAUUUACUAAGTT against Cdh22 to CCAGAAUGUCACUGCCAGUTT against Zfy1, the z-score rises from 1.32 to 1.34.

Compared with CCUGGAGAGUGAUACGUUCTT against Serpina1f, GGGUGUUAGAAAUCAUUAUTT against Dgkd is higher in z-score: -0.228 for the first, 1.19 for the second.

First: GGAACUUCAGAGUAAACCUTT against H2-T23
Second: CCACAAUCAUUAACAAGCUTT against Arl6
The z-score of the first is lower: 0.096 for the first, 0.389 for the second.

First: GGUUCAAGAGGAGACUACUTT against BC005624
Second: GGAAUAUGUGUGGACUAGATT against Tor3a
The z-score of the first is higher: -0.127 for the first, -0.265 for the second.

Compared with GGACCAUUCUUGCGUUCGUTT against Cacng7, CCGAUUAGAAAAGACCAAATT against Ccdc25 is lower in z-score: 1.66 for the first, 0.727 for the second.

First: GGAAGUUUUGGGAGUGUGUTT against Map3k20
Second: CGCAACCUGUCACAUAAUATT against Bmpr2
The z-score of the first is lower: -1.08 for the first, -0.238 for the second.

Compared with GCUGUUCUAUCAGACCUUUTT against Cyp2b10, GCGAGUUGAAGACUGAAGGTT against Ccdc68 is higher in z-score: -0.236 for the first, 1.44 for the second.

Going from GGUCAUACAUUUGUCAUCATT against Bend7 to GGUCAUGGGACAGCAAAUGTT against Tmco6, the z-score falls from -0.336 to -1.67.

Going from GGAAGACGUAUUUGUACACTT against Ybx1 to GGAGUAGCUGAAUCUGAAGTT against Atp5e, the z-score rises from -0.523 to 1.57.

Going from GGAGCUUCAUCUUUCAAGATT against Uqcrc2 to GCAUUGUGCUUUUGACAACTT against Abca15, the z-score falls from -0.0657 to -0.173.

Going from GGACCGGUGUCUAAUCAGCTT against Capn10 to GGCUCAAGGAACAUGAGGCTT against Gtsf2, the z-score falls from 1.75 to -0.0452.

In the case of GGCACAAACUAGAUGCAGATT against Ccdc68, the z-score is reported as -0.669.

For GGUCAAACUUCAAUAGACATT against Zkscan6, the z-score was 2.01 (active).
With GGCUUACAAAAAGUACAUCTT against Tpt1 the z-score was 4.36 (active).
In the case of GGAGACUUAUAACAUGUUUTT against Habp2, the z-score is reported as 2.19 (active).
For CCAUGUUAGAACUGGGACUTT against Tafa2, the z-score was 2.44 (active).
For CCUCAUUUCAACCAUUCACTT against Lyzl6, the z-score was -2.36 (active).
For GGAGCUUGAAAUUGUCAUUTT against Magoh, the z-score was -3.51 (active).
For GCUCUCGUAGACUGCUAUATT against Ppp1r14c, the z-score was 2.13 (active).
